# Source: PubChem BioAssay
# Many of the other results were omitted from the sample, so hits are more common in it than they were.
# D1 allo mod – D1 dopamine receptor (human) allosteric modulation; actives 5.9% (n = 58,000); B-score at 10 µM; AID 641; HEK293 D1, CRE-luciferase, dopamine EC30 potentiation; actives deviate in either direction;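 active = luminescence count or its row- and column-corrected plate score outside the 99.7% band of the plate's sample wells, on either side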
# BAP1 block – human BAP1 deubiquitinase inhibition | Q92560 | recombinant BAP1, Ub-AMC hydrolysis fluorescence kinetic; hits give low values | calls only at 20 µM | actives 0.48% (n = 72,000);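 active = activity remaining at or below 50% of control, provided the compound also passes the data quality filters; inactive = the rest, including low values that fail the filters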
# hDAT+cocaine – changed human dopamine transporter uptake under cocaine IC80; LLC-PK1 hDAT cells, [14C]-dopamine uptake with cocaine IC80; actives deviate in either direction; actives 1.3% (n = 110,000); B-score at 10 µM;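 active = Z score or B-score, a plate-position-corrected score, falls beyond the plate's 99.7% confidence bounds, in either direction; inactive = both scores lie inside the 99.7% bounds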
# Target sequence (Q01959 whole entry, looked up): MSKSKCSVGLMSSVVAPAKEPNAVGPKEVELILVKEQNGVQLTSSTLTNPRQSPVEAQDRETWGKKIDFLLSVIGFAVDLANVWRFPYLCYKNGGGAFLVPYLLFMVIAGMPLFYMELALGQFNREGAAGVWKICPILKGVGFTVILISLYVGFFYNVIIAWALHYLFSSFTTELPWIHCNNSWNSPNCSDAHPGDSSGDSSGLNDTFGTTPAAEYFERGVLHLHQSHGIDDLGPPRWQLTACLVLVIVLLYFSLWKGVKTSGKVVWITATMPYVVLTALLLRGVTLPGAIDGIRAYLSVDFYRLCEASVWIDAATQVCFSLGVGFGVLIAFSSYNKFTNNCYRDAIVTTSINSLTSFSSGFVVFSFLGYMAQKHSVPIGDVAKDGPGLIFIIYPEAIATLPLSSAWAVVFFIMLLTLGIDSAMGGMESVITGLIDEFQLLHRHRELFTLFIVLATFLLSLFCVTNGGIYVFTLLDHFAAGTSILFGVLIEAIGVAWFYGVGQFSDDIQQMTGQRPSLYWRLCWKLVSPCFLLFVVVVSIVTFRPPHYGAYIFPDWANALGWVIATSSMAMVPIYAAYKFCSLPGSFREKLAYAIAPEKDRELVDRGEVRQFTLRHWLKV
# Numbers stand for hits; - = inactive; . = no result given.
SMILES,D1 allo mod,BAP1 block,hDAT+cocaine
O=C(Nc1ccc(-c2nc3ccccc3o2)cc1)c1ccc([N+](=O)[O-])o1,.,-,.
CC1=C(C(=O)OCc2ccccc2)C(c2ccncc2)C2=C(CC(C)(C)CC2=O)N1 (stereo not drawn),.,-,.
Cc1ccc2nsnc2c1S(=O)(=O)N1CCN(CCc2ccccc2)CC1,-4.7,-,4.3
c1cc(-c2nc3ccccc3o2)nc(-c2nc3ccccc3o2)c1,-,-,.
O=C(O)CCOc1ccc2c(c1)OCCO2,-,-,-7.6
CCN1C(=Nc2cccnc2)SCC1(O)c1ccccc1 (stereo not drawn),.,-,.
Cc1ccc(N2C(=O)CC(Sc3nc4ccccc4o3)C2=O)cc1Cl (stereo not drawn),.,.,-7.16
CCOC(=O)N1CCC(N2Cc3cccc(C(=O)NCc4ccc(OC)cc4)c3C2=O)CC1,-,-,.
Cc1ccc(-c2nc3sc4c(N)ncnc4c3c3c2CCCC3)cc1,.,.,-4.9
C=CCSc1nnc(-c2cc3c(C(F)(F)F)nn(C)c3s2)n1C,.,.,-8.8
Cc1ccc(NC(=O)c2onc(C)c2Cl)cc1,.,.,-2.6
O=c1cc(CN2CCOCC2)nc(C2CC2)[nH]1,.,.,-7.2
O=C(O)CCNc1cc(C(=O)O)ccc1C(=O)O,.,-,.
O=[N+]([O-])c1ccc(N2CCN(S(=O)(=O)c3ccccc3)CC2)cc1NCc1ccc(Cl)cc1,.,-,.
NS(=O)(=O)c1ccc(NC(=O)C23CC4CC(CC(C4)C2)C3)cc1,.,-,.
CCOc1cccc2cc(C(=O)NCc3cccnc3)c(=O)oc12,-,-,-
CCC(Oc1ccccc1)C(=O)Nc1cccc2c1C(=O)c1ccccc1C2=O (stereo not drawn),.,-,.
COCCn1c(C)cc(C(=O)CSc2nnc3ccccn23)c1C,-7.25,-,-
CCCOC(=O)C1=C(C)NC2=C(C(=O)CCC2)C1c1cc(Br)c(O)c(OC)c1 (stereo not drawn),.,-,.
CCCCC(=O)Nc1cccc(-c2nnc(-c3ccccc3)o2)c1,-,-,2.81
CCOC(=O)c1cc([N+](=O)[O-])sc1NC(=O)c1ccc(Oc2ccccc2)cc1,.,-,.
Cc1nc2cc([N+](=O)[O-])ccc2n1CCOC(=O)c1ccc([N+](=O)[O-])cc1,.,-,.
Cc1cc2cc(C(c3nnnn3Cc3ccco3)N3CCc4ccccc43)c(=O)[nH]c2cc1C (stereo not drawn),-,-,-
CCOC(=O)C1CCN(c2ncnc3c2cnn3-c2ccc(Cl)cc2)CC1,.,-,.
CCOC(=O)C(CC)Sc1nc2c(c(=O)[nH]c(=O)n2C)n1C(C)C (stereo not drawn),.,-,.
SMILES,D1 allo mod,BAP1 block,hDAT+cocaine
COc1ccc(C(=O)NCC(=O)n2nc(C)cc2C)cc1,.,-,.
O=C(O)c1cc2c(s1)-c1ccccc1OC2,.,.,-
COC(=O)Nc1ccccc1C(=O)N1CCCCC1,-,-,-2.7
COc1ccc(Br)cc1-c1noc(-c2ccccc2)n1,-,-,-
Cc1ccccc1C(=O)Nc1cccc(NC(=O)c2cccc(Br)c2)c1,.,-,.
NS(=O)(=O)c1ccc(CCNC(=O)NC2(C(F)(F)F)Oc3ccccc3O2)cc1,-,.,-6.7
CCn1c(NCc2ccccn2)nc2c1c(=O)n(C)c(=O)n2C,-,-,4
CCCCCOC(=O)C1=C(C)NC2=C(C(=O)CC(C)(C)C2)C1c1ccccc1I (stereo not drawn),.,-,.
CC(C)(O)C#Cc1ccc(C(=O)N2CCN(C(c3ccccc3)c3ccccc3)CC2)cc1,.,-,.
CCN(CC)c1ccc2cc(C(=O)Nc3ccccc3)c(=O)oc2c1,.,-,.
CNC(=O)c1ccc(N(Cc2ccccc2C)S(C)(=O)=O)cc1,-,-,-
Clc1ccccc1OCCn1ccnc1,-,-,-
O=[N+]([O-])c1ccc(C2CC(c3ccc(Br)cc3)=Nc3ccccc3N2)cc1 (stereo not drawn),.,-,.
CCCc1cc(C(N)=O)c(NC(=O)C2CCCO2)s1 (stereo not drawn),-,-,-
C=CCSc1nc2c(c(=O)[nH]c(=O)n2C)n1Cc1ccc(C)cc1,.,-,.
COc1ccc(S(=O)(=O)N2CCCC(C(=O)O)C2)cc1 (stereo not drawn),-2.62,.,.
CCCCC(O)(C(NC=O)C(=O)OC)C(F)(F)F (stereo not drawn),-,-,-8.6
CCOC(=O)c1cccc(C(=O)OCC)n1,-,-,-
COc1ccc(OCC(=O)Nc2ccc(F)cc2)cc1,.,-,.
COc1ccc(C(=O)Nc2cc3ccccc3oc2=O)cc1OC,.,-,.
Cc1ccc(-c2nc(NC(=O)CSc3nnc4scc(-c5ccccc5)n34)ns2)cc1,-,-,2.55
CCCCCn1c(SCc2cccc(C)c2)nc2c1c(=O)[nH]c(=O)n2C,-,-,-
CCOC(=O)c1c(NC(=O)c2cccc(N3C(=O)CCC3=O)c2)sc2c1CCC2,.,-,.
CCOC(=O)c1cccc(NC(=O)C2CCCN(S(=O)(=O)c3c(C)n[nH]c3C)C2)c1 (stereo not drawn),-,-,-
O=C(O)CCC(=O)c1ccc2c(c1)OCCO2,-,-,-
SMILES,D1 allo mod,BAP1 block,hDAT+cocaine
c1ccc(CCc2nn3c(C4COc5ccccc5O4)nnc3s2)cc1 (stereo not drawn),-,-,-
Cc1ccc(N2C(N)=C(C#N)C(c3ccsc3)C3=C2CC(C)(C)CC3=O)cc1 (stereo not drawn),.,.,-
C=CCOC(=O)C1=C(C)NC2=C(C(=O)CCC2)C1c1ccccc1OCCCC (stereo not drawn),.,-,.
CCC(C)(C)n1nnnc1CN1CCC(NC(=O)c2ccc(Br)cc2)CC1,.,.,1.8
CCOc1ccccc1N1CCN(Cc2cccc(OC)c2O)CC1,-3.68,-,-
C=CCc1c(C)c(C#N)c2nc3ccccc3n2c1N1CCN(C)CC1,16,-,.
COC(=O)c1ccc(Cn2nc(C)cc2C)cc1,.,.,-
Cc1ccc(OCc2nn3c(-c4ccco4)nnc3s2)cc1,-,-,-
O=C(CSc1nc2sc3c(c2c(=O)n1-c1ccccc1)CCCC3)NCc1ccco1,-,-,.
CCc1ccc(C(=O)N2CCN(c3ccc(F)cc3)CC2)s1,-,-,2
COc1ccccc1-c1csc(NC(=O)c2cccs2)n1,.,-,.
CCCn1c2c(c(O)c(C(=O)Nc3nccs3)c1=O)CCCC2,.,-,-
Cc1ccccc1Nc1nc(N)nc(CN2C(=O)NC3(CCCCC3C)C2=O)n1 (stereo not drawn),-,-,-7.6
Cn1c(NC(=O)c2ccco2)cc(=O)n(C)c1=O,-,-,7.9
O=C(NCc1ccco1)c1ccccc1NS(=O)(=O)c1ccc(Br)s1,.,.,-
CCC(=O)N1CC2(CC(c3cccc(NC(=O)COc4ccc(Cl)cc4)c3)=NO2)C[C@@H]1C(N)=O (stereo partly drawn),.,.,-
Cc1ccccc1CN(c1ccc(C(=O)N2CCc3ccccc3C2)cc1)S(C)(=O)=O,.,.,-3.2
CCOC(=O)C1=C(C)NC2=C(C(=O)CC(C)(C)C2)C1c1coc2ccc(C)cc2c1=O (stereo not drawn),.,-,.
Cn1c(SCc2cccc3ccccc23)nnc1-c1ccco1,-,-,2.7
O=C(CCNc1n[nH]c(=O)[nH]c1=O)N1CCOCC1,.,-,-3.4
O=S(=O)(Nc1nc2ccccc2nc1NCc1ccco1)c1ccc(Cl)cc1,-3.5,-,-
